# Among all 39,000 compounds or so, about 3,300 (8.5%) were called active. Shown is part of a subset that was picked to be rich in actives.
# System: HepG2
# Assay: cytotoxicity call (relative viability < 0.9)
# Settings: 10 µM
row,Structure (SMILES),cytotoxicity call
1,C[C@@H]1CN([C@@H](C)CO)C(=O)c2cccc(NC(=O)c3ccncc3)c2O[C@H]1CN(C)Cc1ccc2c(c1)OCO2,inactive
2,CON=C1CC2(CC3CC(CC=C(C)CC(C)C=CC=C4COC5C(O)C(C)=CC(C(=O)O3)C45O)O2)OC(C(C)=CC(C)C)C1C (stereo not drawn),active
3,CSc1nc2nc(N)nc(N)c2s1,inactive
4,COc1ccc(S(=O)(=O)Nc2ccc3c(c2)C(=O)N([C@H](C)CO)C[C@H](C)[C@H](CN(C)Cc2ccc4c(c2)OCO4)OCCCC[C@H](C)O3)cc1,active
5,COCCOC(=O)N1C(=O)[C@@]2(c3cc(C#CCC(C(=O)OC)C(=O)OC)ccc31)[C@H](C(=O)Nc1nc3ccccc3s1)[C@H]1C(=O)O[C@H](c3ccccc3)[C@H](c3ccccc3)N1[C@@H]2c1ccccc1OCCO,inactive
6,C[C@@H]1CN([C@H](C)CO)S(=O)(=O)c2ccc(C#CC3(O)CCCC3)cc2O[C@@H]1CN(C)C(=O)c1cccnc1,inactive
7,CCOC(=O)C1=C(C)NC(C)=C(C(=O)OC)C1c1cccc(Cl)c1Cl (stereo not drawn),inactive
8,S=C(Nc1ccccc1)Nc1ccc2c(c1)oc1ccccc12,inactive
9,COc1ccc2c3c(n(c2c1)C)[C@H](CO)N(C[C@]13CCN(CC1)C(=O)C1CCOCC1)C(=O)C1CCOCC1,inactive
10,c1ccc2c(c1)Cn1nnnc1-2,inactive
11,C[C@H]1CN([C@@H](C)CO)C(=O)c2cc(NC(=O)Nc3ccc(C(F)(F)F)cc3)ccc2O[C@@H]1CN(C)Cc1ccncc1,active
12,C[C@@H]1CN([C@@H](C)CO)C(=O)Cc2cc(NS(C)(=O)=O)ccc2O[C@H]1CN(C)C(=O)NC1CCCCC1,inactive
13,Clc1ccc(/C=C/C2=Nc3cccc4cccc(c34)N2)cc1,inactive
14,O=C(O)CN(CCN(CC(=O)O)CC(=O)O)CCN(CC(=O)O)CC(=O)O,inactive
15,O=C1N[C@@H](Cc2c[nH]c3ccccc23)COC(=O)[C@H](Cc2ccc(F)cc2)CCC=CC[C@H]1CC(=O)N(CCO)Cc1ccccc1,inactive
16,C[C@H](CO)N1C[C@H](C)[C@@H](CN(C)Cc2ccc(Cl)c(Cl)c2)OCCCC[C@H](C)Oc2ccc(NC(=O)CCC(F)(F)F)cc2C1=O,inactive
17,Oc1cccc(c1)/C/1=C/2\CC/C(=C(\c3cccc(c3)O)c3ccc([nH]3)/C(=C\3/C=CC(=N3)/C(=C\3/C=CC1=N3)c1cccc(c1)O)c1cccc(c1)O)N2,inactive
18,COc1ccc(S(=O)(=O)Nc2ccc3c(c2)CC(=O)N([C@@H](C)CO)C[C@H](C)[C@H](CN(C)S(=O)(=O)c2cccs2)O3)cc1,inactive
19,C[C@@H]1CN([C@@H](C)CO)C(=O)c2cc(C#Cc3cccc(F)c3)cnc2O[C@@H]1CN(C)Cc1ccccn1,inactive
20,C[C@@H]1CN([C@H](C)CO)S(=O)(=O)c2ccc(C#Cc3ccccc3)cc2O[C@@H]1CN(C)C(=O)CN(C)C,active
21,C[C@@H]1CN([C@@H](C)CO)C(=O)Cc2cc(NS(C)(=O)=O)ccc2O[C@H]1CN(C)S(=O)(=O)c1cn(C)cn1,inactive
22,CN(C)CCOc1c(Br)cc(/C=C/C(=O)NCCCOc2c(Br)cc(CCN(C)C)cc2Br)cc1Br,active
23,CCNC(=O)[C@H]1[C@H](CO)[C@H]2Cn3c(ccc(-c4cccc(OC)c4)c3=O)[C@H]2N1S(C)(=O)=O,inactive
24,C[C@@H]1CN([C@H](C)CO)C(=O)c2cc(NS(=O)(=O)c3ccc(F)cc3)ccc2O[C@@H](C)CCCCO[C@H]1CN(C)C(=O)Nc1ccccc1,active
25,COc1ccc(NC(=O)Nc2cccc3c2O[C@H](CN(C)Cc2ccc(Oc4ccccc4)cc2)[C@H](C)CN([C@@H](C)CO)C3=O)cc1,inactive
26,COc1cccc(NC(=O)N(C)C[C@@H]2Oc3cc(C#CC4(O)CCCC4)ccc3S(=O)(=O)N([C@H](C)CO)C[C@H]2C)c1,inactive

row,Structure (SMILES),cytotoxicity call
1,CC(C)(C)[S@@](=O)N1Cc2cc(C(=O)N3CCCCC3)nc(-c3cccc(-c4ccccc4F)c3)c2[C@H]1CCO,inactive
2,COc1ccc(CN(C)C[C@H]2OCCCC[C@H](C)Oc3ccc(NC(=O)Nc4cccc5ccccc45)cc3C(=O)N([C@@H](C)CO)C[C@H]2C)cc1,inactive
3,Cc1ccc(S(=O)(=O)Nc2ccc3c(c2)C(=O)N([C@H](C)CO)C[C@@H](C)[C@H](CN(C)S(=O)(=O)c2ccc(F)cc2)OCCCC[C@@H](C)O3)cc1,inactive
4,CO[C@@H]1CN(C)C(=O)c2ccc(NC(=O)Nc3ccccc3F)cc2OC[C@@H](C)N(Cc2ccccc2F)C[C@H]1C,inactive
5,C[C@@H]1CN([C@@H](C)CO)C(=O)c2cc(C3=CCCC3)cnc2O[C@H]1CN(C)C(=O)Nc1ccc(C(F)(F)F)cc1,inactive
6,C[C@H]1CN([C@@H](C)CO)C(=O)Cc2cc(NC(=O)Cn3cnnn3)ccc2O[C@H]1CN(C)Cc1ccc(C(=O)Nc2ccccc2N)cc1,inactive
7,C[C@H]1CN([C@@H](C)CO)C(=O)c2cc(C#CCN(C)C)cnc2O[C@@H]1CN(C)S(=O)(=O)c1cn(C)cn1,inactive
8,COc1ccc(S(=O)(=O)Nc2ccc3c(c2)C(=O)N([C@@H](C)CO)C[C@H](C)[C@@H](CN(C)Cc2ccc(C(F)(F)F)cc2)OCCCC[C@H](C)O3)cc1,inactive
9,C[C@H]1[C@H]([Si](C)(C)F)[C@@H](CC(=O)N(CCO)Cc2ccccc2)O[C@]12C(=O)N(c1ccccc1)c1ccccc12,inactive
10,C[C@H](CO)N1C[C@H](C)[C@@H](CN(C)C(=O)Nc2ccc(C(F)(F)F)cc2)OCCCC[C@H](C)Oc2ccc(NC(=O)Nc3ccccc3)cc2C1=O,inactive
11,O=C(N[C@@H]1CC=CC[C@H](CC(=O)N(CCO)Cc2ccccc2)C(=O)N[C@@H](Cc2ccccc2)COC1=O)OCC1c2ccccc2-c2ccccc21,inactive
12,CC(/C=C/C(=O)NO)=C\c1ccccc1OCc1cn(-c2ccc(C[C@H]3C(=O)O[C@@H](Cc4ccccc4)[C@H]4[C@@H]5C=CCCC=C5CN43)cc2)nn1,inactive
13,C[C@@H]1CN([C@@H](C)CO)C(=O)c2cc(NC(=O)Nc3ccc4c(c3)OCO4)ccc2O[C@@H](C)CCCCO[C@H]1CN(C)CC1CCCCC1,active
14,COc1ccc(S(=O)(=O)Nc2ccc3c(c2)C(=O)N([C@@H](C)CO)C[C@@H](C)[C@@H](CN(C)Cc2ccc(C(=O)O)cc2)OCCCC[C@@H](C)O3)cc1,inactive
15,CO[C@H]1CN(C)C(=O)c2ccc(NC(=O)Nc3cccc(Cl)c3)cc2OC[C@H](C)N(C(=O)Nc2c(C)noc2C)C[C@H]1C,inactive
16,C[C@H](O)C#Cc1cnc2c(c1)C(=O)N([C@@H](C)CO)C[C@@H](C)[C@H](CN(C)C(=O)Nc1ccc(C(F)(F)F)cc1)O2,inactive
17,O=C(C1=C[C@H](c2coc3ccccc3c2=O)C[C@H](OCc2ccc(CO)cc2)O1)N1CCCCCCC1,inactive
18,COC(=O)[C@@H](Cc1ccccc1)N[C@H](/C=C/C1CC1)[C@@H](O)CCn1cc(-c2ccc(C(=O)NO)s2)nn1,active
19,C[C@@H]1CCCCO[C@@H](CN(C)C(=O)Nc2cccc3ccccc23)[C@H](C)CN([C@H](C)CO)C(=O)c2cc(N(C)C)ccc2O1,inactive
20,C[C@@H]1CCCCO[C@@H](CN(C)C(=O)Nc2ccc3c(c2)OCO3)[C@H](C)CN([C@H](C)CO)C(=O)c2cc(NC(=O)C3CCCCC3)ccc2O1,inactive
21,O=C(CN1CCOCC1)N[C@@H]1CC[C@H](CCn2cc(C3CC3)nn2)O[C@@H]1CO,inactive
22,C[C@@H]1CN([C@H](C)CO)C(=O)c2cc(NC(=O)Nc3ccc(C(F)(F)F)cc3)ccc2O[C@@H](C)CCCCO[C@H]1CN(C)C(=O)c1ccccc1,inactive
23,O=C(Nc1ccccc1)c1ccccc1,inactive
24,COc1ccc(S(=O)(=O)Nc2ccc3c(c2)C(=O)N([C@@H](C)CO)C[C@@H](C)[C@H](CN(C)Cc2ccc(Oc4ccccc4)cc2)O3)cc1,active
25,C[C@H](CO)N1C[C@H](C)[C@H](CN(C)Cc2ccccc2)Oc2ccc(NC(=O)CCCCCC(=O)Nc3ccccc3N)cc2CC1=O,inactive
26,Nc1nnc([C@H]2CCCO2)o1,inactive

row,Structure (SMILES),cytotoxicity call
1,C[C@@H]1CN([C@H](C)CO)C(=O)c2cc(NS(=O)(=O)c3ccccc3)ccc2O[C@@H](C)CCCCO[C@@H]1CN(C)Cc1ccc(C(F)(F)F)cc1,inactive
2,C[C@@H]1CN([C@H](C)CO)C(=O)c2c(c3ccccc3n2C)-c2ccccc2CO[C@@H]1CN(C)Cc1ccc(O)cc1,inactive
3,COCC(=O)Nc1ccc2c(c1)OC[C@@H](C)N(Cc1ccccc1F)C[C@H](C)[C@H](OC)CN(C)C2=O,inactive
4,CCOc1nc2cccc(C(=O)O[C@@H](C)OC(=O)OC3CCCCC3)c2n1Cc1ccc(-c2ccccc2-c2nn[nH]n2)cc1,inactive
5,COc1ccc(NC(=O)N(C)C[C@@H]2Oc3ccc(NC(=O)CCCN(C)C)cc3C(=O)N([C@H](C)CO)C[C@@H]2C)cc1,inactive
6,C[C@@H]1CN([C@H](C)CO)C(=O)Cc2cc(NC(=O)Cc3ccccc3)ccc2O[C@@H]1CN(C)Cc1ccc(Cl)c(Cl)c1,active
7,Cn1c(=O)[nH]c2ccccc21,inactive
8,CC(C)NC(=O)N[C@H]1C=C[C@H](CC(=O)NCCCN(C)C)O[C@@H]1CO,inactive
9,CCn1c(=O)cc(N2CCC(C)CC2)[nH]c1=O,inactive
10,C[C@@H]1CN([C@@H](C)CO)S(=O)(=O)c2ccc(-c3ccc(C(=O)N(C)C)cc3)cc2O[C@H]1CN(C)C(=O)C1CCC1,inactive
11,CC(C)CC(NC(=O)C(C)NC(=O)CNC(=O)C(NC=O)C(C)C)C(=O)NC(C)C(=O)NC(C(=O)NC(C(=O)NC(C(=O)NC(Cc1c[nH]c2ccccc12)C(=O)NC(CC(C)C)C(=O)NC(Cc1c[nH]c2ccccc12)C(=O)NC(CC(C)C)C(=O)NC(Cc1c[nH]c2ccccc12)C(=O)NC(CC(C)C)C(=O)NC(Cc1c[nH]c2ccccc12)C(=O)NCCO)C(C)C)C(C)C)C(C)C (stereo not drawn) [GRAMICIDIN (gramicidin A shown) ],active
12,C[C@H]1CN([C@@H](C)CO)C(=O)c2cc(NC(=O)Nc3ccc(F)cc3)ccc2O[C@@H]1CN(C)S(=O)(=O)c1cn(C)cn1,inactive
13,COCC#Cc1cnc2c(c1)C(=O)N([C@@H](C)CO)C[C@@H](C)[C@H](CN(C)C(=O)c1ccc3c(c1)OCO3)O2,inactive
14,Nc1ncnc2c1ncn2[C@H]1O[C@@H](COP(=O)(O)OP(=O)(O)OP(=O)(O)O)[C@@H](O)[C@@H]1O,inactive
15,CC(C)NC(=O)N(C)C[C@@H]1Oc2c(NS(=O)(=O)c3ccc(Cl)cc3)cccc2C(=O)N([C@H](C)CO)C[C@H]1C,inactive
16,COc1ccc(NC(=O)N(C)C[C@H]2OCCCC[C@@H](C)Oc3ccc(NS(=O)(=O)c4ccc(F)cc4)cc3C(=O)N([C@@H](C)CO)C[C@@H]2C)cc1,inactive
17,CN(C)CCCNC(=O)C[C@@H]1CC[C@@H]2[C@H](COc3ccc(NC(=O)c4ccc5c(c4)OCO5)cc3C(=O)N2C)O1,inactive
18,C[C@@H]1CCCCO[C@@H](CN(C)Cc2ccc(Cl)c(Cl)c2)[C@H](C)CN([C@H](C)CO)C(=O)c2cc(NC(=O)Nc3ccc(C(F)(F)F)cc3)ccc2O1,inactive
19,C[C@H]1CN([C@@H](C)CO)C(=O)c2cc(NC(=O)Nc3ccc(C(F)(F)F)cc3)ccc2O[C@H]1CN(C)Cc1ccc2c(c1)OCO2,active
20,C[C@H]1CN([C@@H](C)CO)C(=O)Cc2cc(NC(=O)Nc3cccc4ccccc34)ccc2O[C@H]1CN(C)CC1CCCCC1,active
21,C[C@H](CO)N1C[C@H](C)[C@H](CN(C)Cc2ccc(C(F)(F)F)cc2)OCCCC[C@H](C)Oc2ccc(NC(=O)Nc3ccc(F)cc3)cc2C1=O,active
22,CCN(CC)C(=O)C(C#N)=Cc1cc(O)c(O)c([N+](=O)[O-])c1,inactive
23,C[C@@H]1CN([C@@H](C)CO)C(=O)c2cc(NS(=O)(=O)c3ccc(F)cc3)ccc2O[C@@H]1CN(C)Cc1ccc(-c2ccccc2)cc1,active
24,C[C@H](CO)N1C[C@H](C)[C@@H](CN(C)C(=O)CN(C)C)Oc2cc(C#C[C@@H](C)O)ccc2S1(=O)=O,inactive
25,CN(C)CCCN1c2ccccc2CCc2ccc(Cl)cc21.Cl,inactive
26,Clc1ccc(C(Cn2ccnc2)OCc2ccsc2Cl)c(Cl)c1 (stereo not drawn),inactive
